Six1-Eya2 blk – Six1/Eya2 interaction inhibition. Q15475+O00167. AlphaScreen GST-Six1/His-Eya2 binding, biochemical; stronger effect = lower value. activity change, % (no concentration beside the values). 360,000 compounds, 0.56% hits; in the data active = activity change below about -65%; inconclusive = mostly about -30% to -63%
Target sequence (O00167 whole entry, looked up): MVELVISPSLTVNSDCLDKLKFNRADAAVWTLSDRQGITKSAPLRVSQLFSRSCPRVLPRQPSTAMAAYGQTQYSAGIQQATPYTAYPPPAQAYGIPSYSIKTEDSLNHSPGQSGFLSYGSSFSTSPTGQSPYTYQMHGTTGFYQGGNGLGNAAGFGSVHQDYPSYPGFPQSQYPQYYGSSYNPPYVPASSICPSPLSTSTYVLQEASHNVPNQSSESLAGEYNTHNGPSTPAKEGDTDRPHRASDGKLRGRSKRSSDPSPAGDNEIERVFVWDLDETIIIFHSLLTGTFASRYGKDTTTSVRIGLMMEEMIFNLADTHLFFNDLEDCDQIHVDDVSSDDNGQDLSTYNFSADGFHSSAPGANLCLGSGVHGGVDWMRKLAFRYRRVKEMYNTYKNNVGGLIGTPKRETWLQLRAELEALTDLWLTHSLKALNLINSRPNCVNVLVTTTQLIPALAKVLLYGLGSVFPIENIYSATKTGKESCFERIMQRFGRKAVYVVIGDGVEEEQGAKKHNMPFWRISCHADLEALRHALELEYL
Target sequence (Q15475 whole entry, looked up): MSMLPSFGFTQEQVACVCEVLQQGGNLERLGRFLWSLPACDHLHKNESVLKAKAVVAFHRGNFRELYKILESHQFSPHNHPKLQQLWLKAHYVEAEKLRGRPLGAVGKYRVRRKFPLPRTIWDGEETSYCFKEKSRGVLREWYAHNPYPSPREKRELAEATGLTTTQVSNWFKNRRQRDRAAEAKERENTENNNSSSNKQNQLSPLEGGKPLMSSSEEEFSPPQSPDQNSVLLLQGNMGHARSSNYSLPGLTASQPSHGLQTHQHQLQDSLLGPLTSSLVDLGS
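AlphaScreen luminescence read after one hour at 37 °C in darkness. Pin-transferred compounds met GST-Six1 and His-Eya2 protein (5X stock 250 nM/500 nM) plus glutathione donor and Ni-chelate acceptor beads (5X, 50 ug/mL).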
DT40 TDP1 no CPT – qHTS for Inhibitors of human tyrosyl-DNA phosphodiesterase 1 (TDP1): qHTS in cells in absence of CPT; AID 686978, 2013; 420,000 compounds, 15% hits; DT40 Tdp1-/- hTDP1 cells, no CPT, ATP luminescence, 48 h; Potency, µM (series often up to 46.2 µM), inactives show at the top dose activity change, negative = growth inhibition, usual class: inhibitors; note: potency is the fitted concentration of half-maximal effect; nearly all actives have a fitted effect of over 55% in size
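Growth kinetics read by CellTiter-Glo luminescence after ≥48 hr at 37 °C. Cells: DT40 Tdp1-/- stably carrying human TDP1, 400 per well, compound exposure in the absence of CPT (DMSO vehicle).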
DT40 TDP1 CPT – growth inhibition of DT40 Tdp1-/-;hTDP1 cells with camptothecin (screen for TDP1 inhibitors) | chicken DT40 Tdp1-/-;hTDP1 cells + 20 nM CPT, ATP luminescence, 48 h | 420,000 compounds, 12% hits | Potency, µM (titrated, usually from 46.2 µM), inactives show top-dose activity change, negative = growth inhibition, hits mostly inhibitors | AID 686979; note: potency is the fitted concentration of half-maximal effect; nearly all actives have a fitted effect of over 55% in size
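Chicken DT40 Tdp1-/- cells complemented with human TDP1, 400 cells/well, exposed to compounds plus 20 nM camptothecin for at least 48 h at 37 C; viability read as ATP content by CellTiter-Glo luminescence.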
CtBP-E1A inh – CtBP/E1A binding inhibition; AlphaScreen GST-E1A/His-CtBP binding, 1536-well; stronger effect = lower value; activity change, % (concentration not given with the values); 340,000 compounds, 0.49% hits; AID 651724; in the data active = activity change below about -65%; inconclusive = mostly about -30% to -63%
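In 5 uL wells, 23 nL compound meets equimolar GST-E1A and His-CtBP (5X stock 125 nM each) for 2 h, 37 °C. Beads (5X, 50 ug/mL) then 1 h, 37 °C, dark.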
TDP1 block – inhibitors of human tyrosyl-DNA phosphodiesterase TDP1; Q9NUW8; recombinant TDP1, AlphaScreen DNA substrate cleavage; Potency, µM (titrated, usually from 130 µM), without a hit: top-dose activity change, negative = inhibition, usual class: inhibitors; 350,000 compounds, 0.28% hits; AID 485290; note: potency is the fitted concentration of half-maximal effect; nearly all actives have a fitted effect of over 40% in size
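Steps: enzyme plus compound, 15 min RT; add biotin/phosphotyrosine-FITC oligonucleotide (15 nM final), react 5 min; add donor/acceptor beads (10 ug/ml final), 10 min; read AlphaScreen. Tdp1 at 1 nM final.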
IL-1B inflam inh – blocks inflammasome-driven IL-1 beta release | THP-1 LPS/ATP IL-1B secretion, AlphaLISA, 16 h; stronger effect = lower value | activity change, % at 57.5 µM | 360,000 compounds, 4.7% hits | AID 743279; in the data active = activity change below about -50%; inconclusive = mostly about -30% to -49%
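THP-1 cells pretreated 1 hr with compounds (up to 57.5 uM final), then stimulated with LPS (250 ng/mL final) plus ATP (1.25 mM final); secreted IL-1B measured by AlphaLISA after 16 hr, decreased signal indicating inhibition.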
The depositor's hits bear a star; ? = inconclusive; nt = no result shown; [ ] = another dose, or the depositor's remark. A selection: hits, their analogues and other compounds. The true share with any hit is near 18%. Unless noted, calls come from the whole dose curve; as a rule, active = well fitted curve in the direction sought with a large enough effect; inconclusive = small, poorly fitted or top-dose-only effect, or another doubt; inactive = no such curve, though single readings can be large; an effect the other way counts as inactive or inconclusive. % is set by controls: 0 for no effect and ±100 for the full control effect.

SMILES	Six1-Eya2 blk	DT40 TDP1 no CPT	DT40 TDP1 CPT	CtBP-E1A inh	TDP1 block	IL-1B inflam inh
CCc1ccc(NC(=O)CSc2nncn2-c2cccnc2)cc1	-1	-14%	27%	0	-20%	-4
Nc1nc(-c2ccccc2)c(N=Nc2ccc(Cl)cc2)s1	-25	-11%	1%	?	6%	-7
CCOc1ccc(C(C(=O)NCC2CCCO2)N(C(=O)c2snc(C(N)=O)c2N)c2ccc(F)cc2)cc1 (stereo unspecified)	3	?	18µM*	2	nt	?
Cc1ccc2nc(-c3ccc(SCC(=O)N4CCc5ccccc54)nc3)[nH]c2c1	-7	13µM*	?	16	0%	21
N#CC(C#N)=Cc1ccc(OCC(=O)N2CCOCC2)cc1	3	?	21µM*	9	0%	-53*
CCn1c(SCc2ccc(C)cc2)nnc1C1CCN(S(=O)(=O)c2ccc(OC)cc2)CC1	0	?	?	2	3%	-21
Cc1cc(OCC(=O)NC2CC2)c2c(C)c(C)c(=O)oc2c1	-1	?	-5%	nt	1%	-1
CCOC(=O)C1=C(CN2CCN(c3ccc(Cl)cc3)CC2)NC(=O)NC1c1ccc(OC)cc1 (stereo unspecified)	nt	26µM*	21µM*	nt	1%	nt
CCCc1c(-c2ccc(F)cc2F)ncn1Cc1cccc(-c2ccccc2)c1	-15	4.1µM*	5.2µM*	1	nt	-9
O=C(CSc1c(Cl)cccc1Cl)N1CCC(c2nc3ccccc3s2)CC1	-4	21µM*	?	9	4%	-16
Cc1nnc(N2C(=O)c3cccc4c([N+](=O)[O-])ccc(c34)C2=O)s1	-2	4.6µM*	7.3µM*	nt	6%	-95*
O=C(NCC1CC1)c1csc(COCCO)n1	31	-2%	-9%	4	nt	40
O=C1NC(Cc2ccccc2)c2nc3cc(F)c(F)cc3c(=O)n2-c2cc3ccccc3cc21 (stereo unspecified)	-7	18µM*	23µM*	-4	nt	-5
CC(C)NC(=O)N1Cc2cc(C(=O)NC3CCCC3)nc(-c3cccc(-c4cccnc4)c3)c2[C@H]1CCO	4	?	?	2	nt	-17
CCOC(=O)c1cn2nc(Oc3ccc(C)cc3)ccc2n1	2	?	-17%	-1	nt	nt
Oc1ccc(Br)cc1C1C=C(c2ccc3c(c2)OCO3)NC(c2cccc(F)c2)N1 (stereo unspecified)	nt	nt	nt	nt	1%	nt
COc1cccc(CN(C)C(=O)c2cc(-c3ccc(OC)c(OC)c3)nc3ccccc23)c1	3	?	15µM*	-4	2%	-22
COC(=O)c1cc(OC)c(OC)cc1NC(=S)N1CCC(C(N)=O)CC1	-1	-11%	-20%	-7	6%	-3
CCN1CCN(Cc2nc3c(c(=O)n(C)c(=O)n3C)n2CCc2ccccc2)CC1	25	-9%	-25%	0	0%	?
C/C(=N\NC(=O)c1cc(-c2ccccc2C)nc2ccccc12)c1cccnc1	-2	?	?	-3	6%	-4
CCN(CC)CCNC(=O)CCn1nc(-c2ccc(Cl)cc2)ccc1=O	6	7%	0%	3	nt	-14
COc1ccc(-c2csc(NC(=O)CSc3nc4ccccc4c(=O)[nH]3)n2)cc1	?	?	?	-3	79µM*	64
O=C1c2oc3ccc(Br)cc3c(=O)c2C(c2cccnc2)N1Cc1ccco1 (stereo unspecified)	nt	nt	nt	nt	2%	nt
CCOc1cc2sc(N3CCC(C(=O)Nc4ccc(C(C)C)cc4)CC3)nc2cc1Br	nt	?	?	nt	-4%	nt
O=C1/C(=C/c2cccc3ccccc23)CCCc2ccccc21	-4	-26%	-19%	4	2%	?
SMILES	Six1-Eya2 blk	DT40 TDP1 no CPT	DT40 TDP1 CPT	CtBP-E1A inh	TDP1 block	IL-1B inflam inh
Cc1cc(Cl)c(O)c(-n2nc3ccccc3n2)c1	5	?	21µM*	-1	3%	3
CCCCn1nnnc1C1(C)CCC(=O)N1CCCn1ccnc1 (stereo unspecified)	-1	16µM*	21µM*	8	nt	-7
CCCCn1nnnc1C(c1cc2ccccc2o1)N1CCN(c2ncccc2C#N)CC1 (stereo unspecified)	-2	18µM*	?	1	nt	-3
Cn1cnc2cc(NC(=O)c3cccs3)ccc21	-3	-6%	-10%	-2	9%	3
CNC(=O)CSc1cn(CC(=O)N(C(C)C)C(C)C)c2ccccc12	1	-8%	1%	6	5%	4
CCN(C(=O)CSc1nnc(-c2ccc(C)cc2)n1N)c1c(N)n(Cc2ccccc2)c(=O)[nH]c1=O	-9	-7%	14%	14	2%	19
CC(Oc1ccc(Cl)cc1Cl)C(=O)NNC(=O)c1cccnc1 (stereo unspecified)	8	15%	-14%	1	4%	5
CCCn1c(C)cc(C(=O)CN2C(=O)c3cccc(N)c3C2=O)c1C	2	-17%	-20%	14	0%	-1
O=C(C1CC1)N1CCc2cc(Br)c(S(=O)(=O)N3CCCCCC3)cc21	-9	?	16µM*	-12	nt	12
CCOc1cccc(-c2cnc3cccnn23)c1	9	10µM*	?	14	nt	-12
Cn1nc(C(F)(F)F)c(C#N)c1N1CCN(c2ccccc2)CC1	5	15µM*	?	6	-9%	-17
COC(=O)c1ccc2nc(NC(=O)COC(=O)CSc3nc(C)cc(C)n3)sc2c1	-5	-7%	-13%	-21	2%	-11
Nc1nnnn1/N=C/C(Br)=C/c1ccccc1	4	0.58µM*	0.46µM*	1	2%	-93*
O=C(N/N=C/c1ccc[nH]1)c1ccccc1OCc1ccccc1Cl	?	?	?	?	6%	-90*
O=C(COc1ccc(Br)cc1)NNC(=O)c1ccc(-n2cncn2)c([N+](=O)[O-])c1	-5	16µM*	?	nt	-2%	5
CCOc1cccc(C(=O)Nc2ccc(S(=O)(=O)N(Cc3ccccc3)c3ccccc3)cc2)c1	nt	2.3µM*	?	nt	-2%	nt
Cc1ccc(C)c(N(C(=O)c2snc(C(N)=O)c2N)C(C(=O)NCC2CCCO2)c2ccc(C)o2)c1 (stereo unspecified)	-3	10µM*	16µM*	-1	0%	-3
